# Only some compounds are listed: those with a hit (about 14% of all), similar ones and a draw of the others.
# NS1 inh: influenza NS1 inhibition; Potency, µM (doses to about 46.1 µM), without a hit: at the top dose activity, positive = more growth; actives 0.4% (n = 270,000); AID 2326; calls by dose curve; also: potency is read from the fitted curve at half-maximal effect; actives are rising curves; nearly all actives have a fitted effect of over 50% in size
#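 Compounds were scored for reversing the slow growth caused by influenza A NS1 in S. cerevisiae, measured by optical density at 600 nm. Assay medium contained 2% galactose at pH 6.0; NS1-free yeast of the same strain were the positive control.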
# Giardia FBPA inh: Giardia lamblia aldolase inhibition. A8B2U2. purified Giardia FBPA. Potency, µM (highest dose often 59.6 µM), for the others: at the highest dose activity, negative = inhibition, most hits filed as inhibitors. actives 0.71% (n = 290,000); also: potency is read from the fitted curve at half-maximal effect; % is scaled to controls: 0 for no effect and ±100 for the full control effect; nearly all actives have a fitted effect of over 55% in size
#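 Giardia FBPA (40 nM reagent) was preincubated 10 min at RT with compound (up to 57.5 uM final), then substrate plus GAPDH/TPI/NAD/arsenate coupling system with diaphorase/resazurin was added; resorufin fluorescence (525/598 nm) was read after 20 min.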
# LmPK inh: LmPK (Leishmania mexicana) enzyme inhibition | purified LmPK, Kinase-Glo ATP luminescence, 1 h | Potency, µM (top dose mostly 57.5 µM), for the others: top-dose activity change, negative = inhibition, hits mostly inhibitors | actives 0.37% (n = 290,000) | AID 1721; also: potency is read from the fitted curve at half-maximal effect; % is scaled to controls: 0 for no effect and ±100 for the full control effect
# Target sequence (Q27686 whole entry, looked up): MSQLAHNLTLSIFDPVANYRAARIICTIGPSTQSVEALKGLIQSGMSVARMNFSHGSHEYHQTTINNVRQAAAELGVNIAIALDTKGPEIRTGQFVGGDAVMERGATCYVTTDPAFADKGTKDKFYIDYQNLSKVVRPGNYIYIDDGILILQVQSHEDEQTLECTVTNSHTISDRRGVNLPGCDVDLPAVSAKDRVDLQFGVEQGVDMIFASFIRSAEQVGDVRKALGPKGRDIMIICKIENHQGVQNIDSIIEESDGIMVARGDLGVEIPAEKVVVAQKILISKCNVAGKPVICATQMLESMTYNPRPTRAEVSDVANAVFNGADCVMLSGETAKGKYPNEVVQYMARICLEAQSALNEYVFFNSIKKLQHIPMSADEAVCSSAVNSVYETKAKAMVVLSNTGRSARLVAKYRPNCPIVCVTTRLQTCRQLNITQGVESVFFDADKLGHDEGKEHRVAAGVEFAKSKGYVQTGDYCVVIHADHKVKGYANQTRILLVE
#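 Screened at intermediate enzyme activity to detect both inhibitors and activators: LmPK at 0.1 nM, with a 0.5 nM enzyme column as activation reference. PEP 0.5 mM, ADP 0.1 mM; ATP detected by luminescence after 1 h.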
# Cycloheximide cs: counter-screen hit for Shiga toxin inhibitors, cycloheximide. cell reporter, cycloheximide protein synthesis inhibition counterscreen. AID 2314. max response, %. actives 12% (n = 300,000); in the data active = max response mostly above about 13%, no sharp cut-off; inactive = mostly below about 14%; also: read at 38.3 µM for the half of the compounds with a filed dose; 0% is about no effect
# Shiga inhibitor: Shiga toxin inhibition | inhibition, % at 38.7 µM | Vero cells, Shiga toxin protein synthesis inhibition reporter | actives 9.2% (n = 290,000); in the data active = inhibition mostly above about 28%, no sharp cut-off; inactive = mostly below about 43%; also: 0% is about no effect
# Numbers without * were called inactive; ? = inconclusive; · = no result given; [ ] = dose if it differs, or a comment. Unless noted, calls follow the shape of the dose curve; as a rule, active = well fitted curve in the direction sought with a large enough effect; inconclusive = small, poorly fitted or top-dose-only effect, or another doubt; inactive = no such curve, though single readings can be large; an effect the other way counts as inactive or inconclusive.
SMILES,NS1 inh,Giardia FBPA inh,LmPK inh,Cycloheximide cs,Shiga inhibitor
COc1ccccc1CN1CC(C(=O)NCCc2ncccc2C)CCC1=O (stereo not drawn),-2.6%,4.3%,-9.8%,-1.0,1.1
CC1(C)Cc2c(sc(NC(=O)Nc3ccccc3)c2C(N)=O)CO1,5.8%,-28.8%,3.2%,33.5*,72.2
Cc1cc(S(=O)(=O)Nc2noc3ccccc23)ccc1F,-1.5%,20.4%,-4.4%,-5.4,0.8
COc1ccc(NC(=O)Nc2ccc3c(c2)CCC3)c(OC)c1,6.0%,6.1%,0.7%,8.8,29.7
CCCCCOc1ccc(Cl)cc1CN1CCOCC1,-8.8%,-17.2%,8.2%,24.0*,46.8
Nc1ccc2c(c1)nc(Cc1ccccc1)n2CCO,0.3%,-14.1%,8.3%,-3.7,2.6
COc1ccc(CNC(=O)CSc2nc3ccc(C)cc3[nH]2)cc1OC,2.2%,-0.5%,-1.9%,-4.1,-1.2
CC(NC(=O)C1CCN(c2nnc(N3CCCC3=O)s2)CC1)c1ccccc1 (stereo not drawn),19.9%,0.2%,0.8%,-1.4,2.5
O=[N+]([O-])c1ccc(N=NNc2ccccc2)cc1,·,-14.3%,0.8%,63.5*,184.6*
Cc1c(NC(=O)c2ccc(COc3ccc4ccccc4c3)o2)c(=O)n(-c2ccccc2)n1C,-5.8%,-1.1%,3.3%,30.7*,91.2*
CCN(CC)C[C@@H]1CCCCN1CC(=O)N1c2ccccc2C(=O)Nc2cccnc21,·,5.4%,·,·,·
CC(NC(=O)Cc1ccsc1)c1ccc(F)cc1 (stereo not drawn),-5.3%,9.1%,0.8%,-1.9,-4.6
O=c1ccc(/C=C/c2ccccc2)nn1Cc1ccccc1,6.1%,-5.1%,-1.9%,-5.6,-8.4
CCN(CCCNC(=O)CNC(=O)c1nn(-c2ccc(OC)cc2)c(=O)c2ccccc12)c1cccc(C)c1,2.4%,-3.3%,-2.6%,6.7,-0.6
COc1ccc(-c2cc(C(=O)N3CCN(c4ccccc4)CC3)c3ccccc3n2)cc1,16.9%,-4.2%,5.1%,27.4*,62.7*
Cc1ccc2nc(/C(C#N)=C\c3cc(O)ccc3[N+](=O)[O-])[nH]c2c1,4.5%,12.9%,-7.1%,36.0*,32.8
CCc1ccc(S(=O)(=O)N2CCN(c3ccccc3OC)CC2)cc1,2.4%,-2.7%,-0.8%,1.5,·
Cc1ccc2nc(/C(C#N)=C\c3ccc(Oc4ccc(C(F)(F)F)cc4[N+](=O)[O-])cc3)[nH]c2c1,16.3%,-15.5%,4.1%,31.5*,79.3*
O=C(Nc1ccc2c(c1)C(=O)OC2)c1ccc(F)cc1F,-5.4%,1.7%,1.0%,26.5*,34.9*
CCOc1ccc(C(=O)Nc2nnc(NC(=S)Nc3ccccc3)s2)cc1,·,13.2%,0.4%,25.5*,69.9*
N#Cc1ccc(OCC(=O)N/N=C2\CCc3ccccc32)cc1,-1.8%,-2.9%,11.8%,6.1,4.9
CN(C)CCCNC(=S)Nc1ccc(Br)cc1,0.8%,3.5%,0.6%,0.6,20.0
O=C(CCC(=O)Nc1ccccc1)N/N=C/c1ccc2c(c1)OCO2,-8.4%,·,-4.4%,40.0*,71.1*
COc1ccc(C(=O)Nc2cccc(NC(C)=O)c2)cc1OC,1.9%,-4.3%,-7.3%,-2.1,-13.6
COCCn1c(-c2ccc(SC)cc2)nc2c1c(=O)[nH]c(=O)n2CC(C)C,6.3%,-11.4%,7.6%,24.4*,25.5
SMILES,NS1 inh,Giardia FBPA inh,LmPK inh,Cycloheximide cs,Shiga inhibitor
Cc1[nH]c2ccc3ncccc3c2c1C,32.6%,-29.2%,4.3%,14.6*,-25.4
Cc1cc([N+](=O)[O-])nn1CC(=O)c1ccccc1,3.6%,3.0%,1.4%,1.4,-21.4
COC(=O)c1ccc(CO/N=C2\CCCc3nonc32)cc1,·,0.0%,-1.2%,44.0*,53.3
C/C(=N\NC(=O)c1ccc(F)cc1)c1ccc(N2CCOCC2)cc1,-5.8%,-10.5%,2.9%,21.2*,74.4*
Cc1sc(NC(=O)Nc2ccccc2)c(C(N)=O)c1C,-1.2%,-7.8%,-4.0%,43.1*,72.2*
C/C(=N\NC(=O)c1ccc(O)cc1)c1ccc(N2CCOCC2)cc1,1.9%,1.0%,7.7%,2.2,30.2
Cn1nccc1C(=O)N1CCCC(N2CCN(c3cccc(C(F)(F)F)c3)CC2)C1 (stereo not drawn),-26.7%,·,-1.4%,2.1,-4.8
O=c1c(CCc2ccccc2)nc2cnc(Nc3ccccc3)nc2n1C[C@H]1CCCO1,·,3.9%,·,·,·
Cc1ccc2cc(CN(Cc3nnnn3C3CCCC3)C3CCCCC3)c(=O)[nH]c2c1C,-12.6%,15.8%,9.7%,36.0*,69.7*
COc1ccc(C(=O)NNC2=C(C(=O)C(F)(F)F)CCC2)cc1,-8.2%,8.9%,13.2%,26.9*,48.4*
COc1cccc(NC(=O)COc2ccc(C)cc2)c1,-0.6%,2.5%,-6.5%,36.6*,62.7*
COc1cccc(NC(=O)COc2ccc3c(c2)CCC3)c1,·,0.3%,0.2%,23.3*,38.2*
O=C(Nc1ccc(Cl)c(Cl)c1)N1CC=CCC1,-127.5%,-10.8%,-5.3%,32.5*,86.1*
CC1CN(c2ncnc3c2oc2ccccc23)CC(C)O1 (stereo not drawn),-43.3%,-12.9%,-7.8%,10.4,14.2
COc1ccc(C(=O)Nc2c(-c3ccccc3)nc3ccccn23)c(OC)c1,1.9%,0.5%,-0.7%,9.0,-7.9
CCCCS(=O)(=O)N1CCc2nc(-c3ccccc3)c3c(c2C1)CO[C@@H](C)C3,·,9.1%[12.9 µM],-2.2%[11.5 µM],·,·
COc1cccc(-c2nc(CS(=O)(=O)CC(=O)Nc3cc(OC)ccc3OC)c(C)o2)c1,-0.6%,-14.6%,-1.8%,-2.6,-10.3
Cc1cccc(C(=O)N/N=C/c2ccc(OC3CSC3)cc2)c1,0.4%,-9.8%,-2.3%,24.0*,15.4
COc1ccc(N2CCN(C(=O)C3Cc4ccccc4CN3C(=O)c3ccccc3)CC2)cc1 (stereo not drawn),·,-6.9%,0.1%,60.8*,70.9*
O=C(Nc1cccc(F)c1)N1CC2(CCN(S(=O)(=O)c3ccccc3)CC2)C1,·,-0.9%,·,·,·
O=C(c1ccc(Cl)c([N+](=O)[O-])c1)N1CCCc2ccccc21,-1.5%,-2.3%,-2.6%,33.6*,39.3*
COc1cc(NS(C)(=O)=O)ccc1Cc1c2ccccc2nc2ccccc12,·,-7.6%,·,·,·
C=CCN(C(=O)CCc1ccccc1OC)c1nc(-c2ccc(S(C)(=O)=O)cc2)cs1,7.9%,·,-1.4%,39.0*,62.8*
Cc1cccc2c1NC(=O)/C2=C\C(=O)c1cccs1,-44.6%,-7.1%,-8.8%,15.2*,-7.1
Cn1ccnc1SCC(=O)Nc1ccc(Br)cc1C(F)(F)F,-4.6%,·,-2.5%,21.7*,116.7*
SMILES,NS1 inh,Giardia FBPA inh,LmPK inh,Cycloheximide cs,Shiga inhibitor
CCOC(=O)N/N=C/c1c(C)nn(-c2ccccc2Cl)c1Cl,-5.1%,-2.9%,-14.3%,26.6*,33.4
CN(Cc1cc(Br)cc(Br)c1N)C1CCCCC1,·,-12.8%,·,·,·
O=C(c1ccco1)N1CCN(Cc2c(F)cccc2Cl)CC1,-3.6%,1.7%,-1.2%,38.9*,49.7*
Cc1ccc(NC(=O)Cn2ncc3ccccc32)c(Cl)c1,-3.4%,6.8%,3.4%,52.4*,55.2*
CC(Cc1ccccc1)C(=O)Nc1ccccc1 (stereo not drawn),-3.7%,-1.0%,-5.3%,6.8,9.0
COCCn1c(=O)c(-c2ccc(F)cc2)nc2cnc(Oc3ccccc3)nc21,·,-0.7%,·,·,·
Cc1ccc2cc3cc(C(=O)NCCCN4CCc5ccccc5C4)oc3nc2c1,-15.5%,?,-9.0%,29.9*,35.3
